Experimental data as given in PubChem BioAssay AID1851 (National Center for Advancing Translational Sciences (NCATS), 2009).
In all, about 16,000 compounds went through this assay and about 5,100 (32%) were called active. Inconclusive results (about 25%) are left out. The list shows a part of the results. Unmarked numbers belong to inactive results. Calls come from the whole dose curve; as a rule, active = well fitted curve in the direction sought with a large enough effect; inconclusive = small, poorly fitted or top-dose-only effect, or effect the other way; inactive = no such curve, though single readings can be large or run the other way.

The compounds below were run against Cytochrome P450 3A4 (Homo sapiens) (UniProt P08684) (assay: Cytochrome panel assay with activity outcomes). Settings: recombinant CYP, pro-luciferin dealkylation, luminescence, p450-cyp3a4; series mostly up to 57.1 µM; activity, negative = inhibition: at the top concentration.
Chain of Cytochrome P450 3A4 (Homo sapiens) (P08684 whole entry, looked up): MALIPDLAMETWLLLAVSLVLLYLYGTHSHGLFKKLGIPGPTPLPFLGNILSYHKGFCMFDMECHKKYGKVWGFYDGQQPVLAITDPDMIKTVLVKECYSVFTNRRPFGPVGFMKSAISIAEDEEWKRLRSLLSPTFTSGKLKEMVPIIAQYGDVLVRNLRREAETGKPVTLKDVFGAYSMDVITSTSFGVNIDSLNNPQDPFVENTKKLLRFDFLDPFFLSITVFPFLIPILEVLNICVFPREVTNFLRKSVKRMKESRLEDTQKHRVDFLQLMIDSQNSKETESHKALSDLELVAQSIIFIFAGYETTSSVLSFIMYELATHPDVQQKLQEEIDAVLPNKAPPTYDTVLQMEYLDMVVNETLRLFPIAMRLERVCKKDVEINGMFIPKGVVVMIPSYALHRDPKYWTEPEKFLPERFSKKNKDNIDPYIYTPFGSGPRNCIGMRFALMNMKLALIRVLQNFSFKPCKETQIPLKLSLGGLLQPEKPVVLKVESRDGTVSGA
% is set by controls: 0 for no effect and ±100 for the full control effect.

Compound | activity, negative = inhibition | AC50
Cc1ccc(C)c(NC(=O)C2CC3c4ccccc4C2c2ccccc23)c1 (stereo unspecified) | -27.2% [at 2.29 µM] | 
COc1ccc(-c2cnnn2-c2ccc(NC(=O)c3ccco3)cc2)cc1OC |  | 1 µM (active)
COc1ccc([N+](=O)[O-])cc1NC(=O)CC(C)c1ccccc1 (stereo unspecified) |  | 7.08 µM (active)
Cc1cnc(CNc2nc(-c3ccc(N(C)C)cc3)nc3ccccc23)cn1 |  | 5.01 µM (active)
COc1ncc2nc(-c3ccccc3)c(=O)n(C)c2n1 |  | inactive
Cc1cc(NS(=O)(=O)c2ccc(NC(=O)CN3C(=O)c4ccccc4C3=O)cc2)nc(C)n1 | -13.1% | 
C[C@H]1C2=C3C(CC[C@H]4C(OCc5ccc(F)cc5C(F)(F)F)OC[C@](C)([C@@H]34)N(C(=O)OC(C)(C)C)C2)C(CO)C1CO (stereo partly specified) |  | 15.8 µM (active)
CCOC(=O)C1CCCN(C(=O)/C=C/c2cccc([N+](=O)[O-])c2)C1 (stereo unspecified) | 3.28% [at 2.29 µM] | 
Cc1ccc(OCC(O)CNC(=O)c2ccccc2C(=O)O)cc1 (stereo unspecified) |  | 28.2 µM (active)
Cc1ccccc1-c1cncnc1Nc1ccccc1 |  | 0.631 µM (active)
Nc1nc(N)c2nn(-c3ccc(C(=O)O)cc3)nc2n1 | -6.41% [at 11.4 µM] | 
C[N+](C)(C)CCCSc1nc2ccccc2[nH]1 | 4.86% [at 11.4 µM] | 
Cc1ccccc1-c1nc(CS(=O)CC(=O)NCCN2CCN(Cc3ccccc3)CC2)c(C)o1 (stereo unspecified) |  | 7.08 µM (active)
O=C(O)/C(Cc1ccc([N+](=O)[O-])cc1)=N/O | -11.6% [at 11.4 µM] | 
O=c1ncn(-c2ccccc2F)c2ncccc12 | 14.6% [at 2.29 µM] | 
Cc1ccccc1-c1cc(C(=O)n2cccn2)c2cc(Cl)ccc2n1 | -25.2% | 
O=C(Nc1cccc(F)c1)N1CCC2(CC1)CCN(C(=O)c1csnn1)CC2 |  | inactive
O=C(Nc1nccs1)C1Cc2ccccc2CN1S(=O)(=O)c1ccc(F)cc1 (stereo unspecified) |  | 3.16 µM (active)
Cc1c(NC(=O)CCCOc2ccccc2)cccc1[N+](=O)[O-] |  | 14.1 µM (active)
NCCCc1ccc2oc3ccccc3c2c1 | 0.505% [at 11.4 µM] | 
N[C@H](CCC(=O)NCC(=O)O)C(=O)O | -5.94% | 
O=C(c1ccc(C(F)(F)F)cc1)c1c[nH]c(C(=O)NCCCn2ccnc2)c1 |  | 1 µM (active)
COc1ccc(OC)c(C2N(c3cc(C)on3)C(=O)C3CCCN32)c1 (stereo unspecified) | -29.9% | 

Compound | activity, negative = inhibition | AC50
Cc1ccc(C)c(C(=O)CN2C(=O)c3ccccc3S2(=O)=O)c1 |  | 7.94 µM (active)
COc1ccc(-n2nc3cc(C)c(NC(=S)NC(=O)c4ccccc4C)cc3n2)cc1 | -17.3% [at 11.4 µM] | 
C[C@@H](N)[C@@H](C)Cc1ccccc1 | -8.05% [at 11.4 µM] | 
C#CCCCO/N=C1/[C@H]2O[C@@H]2[C@@H](O)[C@H]2[C@H]1CCn1c(=O)n(Cc3cc4c(cc3Cl)OCO4)c(=O)n12 | -10.8% [at 11.4 µM] | 
Cc1nc2nc[nH]n2c(=O)c1NC(=O)CC12CC3CC(CC(C3)C1)C2 | -23.4% | 
COc1ccc2c(c1)-c1c(sn(-c3ccc(OC)c(OC)c3)c1=S)C(C)(C)N2 | -15.9% [at 2.29 µM] | 
c1ccc(CCNCc2ccco2)nc1 | -15.3% [at 11.4 µM] | 
O=C(O)c1cccc(SSc2cccc(C(=O)O)c2)c1 | -11.9% [at 11.4 µM] | 
CCc1c2c(nc3ccc(OC)cc13)COC2 |  | 15.8 µM (active)
O=C(O)[C@@H](O)Cc1ccccn1 | 15.2% [at 11.4 µM] | 
Cc1noc(C)c1-c1nccc(Nc2ccc(F)cc2)n1 |  | 12.6 µM (active)
O=C(CSc1nccn1-c1ccccc1)c1ccc(Cl)cc1 |  | 10 µM (active)
COc1ccc(NS(=O)(=O)c2ccc(I)cc2)cc1N1CCN(C)CC1 | -53% | 
COc1ccccc1N1CCN(C(=O)/C=C/c2ccc3c(c2)OCO3)CC1 |  | 3.55 µM (active)
CC(=O)c1cc2c(cc1NC(=O)CCCC(=O)O)OCO2 | -24.3% | 
COc1ccc(Oc2ncc3ncc(=O)n(CCc4ccccc4)c3n2)cc1 |  | 1.26 µM (active)
Cc1ccc(C)c(NC(=O)Cn2nnc(C(=O)Nc3c(C)cccc3C)c2N)c1 |  | 12.6 µM (active)
Cc1ccc(C(=O)COC(=O)c2ccccc2N2C(=O)C3C4CCC(C4)C3C2=O)cc1C (stereo unspecified) |  | 12.6 µM (active)
COc1ccccc1CNc1cc(-c2ccc(C(=O)N(C)C)cc2)ncn1 |  | 25.1 µM (active)
CCCn1cnc2c(SCC(=O)O)nc(N)nc21 | -4.33% [at 11.4 µM] | 
Cc1[nH]n2c(=O)c3c(nc2c1-c1cccc2ccccc12)CCC3 | -9.59% | 
CCNC(=O)COC(=O)c1cc(-c2ccc(OC)cc2)nc2ccccc12 |  | 14.1 µM (active)
CN(CCc1ccccn1)c1ccc2c(c1)Cc1ccccc1-2 |  | 2.51 µM (active)
